# Compound activity (PubChem)
# This is one part of a sample in which hits are shown more often than they occur.
# Dicer inh – blocks human Dicer maturation of pre-miR-21 | 6% of 47,000 active | AID 1347074 | Q9UPY3 | cat-ELCCA pre-miR-21 Dicer processing, chemiluminescence; active compounds read high | z-score at 25 µM; in the data active = z-score above about 3, passing the limit was not always enough;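 also: plate controls were vehicle for no effect and no enzyme for full effect; higher signal means more uncleaved substrate so more Dicer inhibition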
# * = called active by the depositor.
SMILES,Dicer inh
CN(C)c1ccc(C2C(C#N)=C3N=C(N)c4ccccc4N3C3=C2C(=O)CCC3)cc1 (stereo not drawn),3.43*
COc1cc(C2=NNC(=O)CC2)cc(OC)c1OC,-1.52
CC1=C(C(=O)OCC(C)C)C(c2cccc(F)c2)C2=C(CC(c3ccccc3)CC2=O)N1 (stereo not drawn),1.12
O=C(c1cnc2cc(-c3ccccc3)nn2c1)c1cc(Br)ccc1O,3.26*
NC(=S)N/N=C\Cc1nnnn1-c1ccccc1,-0.56
O=C(Nc1ccc(N2C(=O)c3cccnc3C2=O)cc1)c1ccco1,-1.3
O=C1C(=O)N(CCCn2ccnc2)C(c2ccccc2)/C1=C(\O)c1ccc(F)cc1 (stereo not drawn),-0.77
Brc1ccc(SCCc2ccncc2)cc1,1
COc1cc2c(cc1OC)-c1c(C#N)c(-c3ccc4c(c3)OCO4)c(C(C)=O)n1CC2,1.83
O=C(c1ccco1)c1cn(CC(=O)N2CCc3ccccc32)c2ccccc12,-0.47
CN1C(=O)COc2ccc(C(=O)c3cc4ccccc4o3)cc21,24.8
C#CCn1c2ccccc2c2ccccc21,-1.04
CCc1[nH]c(=S)c(C#N)c(C(F)(F)F)c1C,0.09
O=C(Cn1c(=O)sc2ccccc21)Nc1nc(-c2ccc(Br)cc2)cs1,-0.5
CN1CCc2c(sc3c2C(=O)NC(c2cc(Br)ccc2OCc2ccccc2)N3)C1 (stereo not drawn),-1.3
COc1cc(C2c3c(oc4ccccc4c3=O)C(=O)N2c2nncs2)ccc1OCC(C)C (stereo not drawn),-0.19
O=[N+]([O-])/C(=C\c1ccccc1)c1ccccc1,0.16
CCCCN1CN=C(Nc2nc(C)c3cc(OCC)ccc3n2)NC1,1.2
Cc1cc(C)c2c(c1)-c1cc(C)nn1C(c1cccc(O)c1O)N2 (stereo not drawn),29.9*
CCCCCc1ccc(NC(=O)Nc2c(Cl)cc(Cl)cc2Cl)cc1,-1.35
N#C/C(=N\Nc1cc(C(F)(F)F)cc(C(F)(F)F)c1)S(=O)(=O)c1cccs1,0.92
Cc1ccccc1-c1nc2ccccc2[nH]1,4.47
Cc1cc(=O)[nH]c(SCc2ccc(Br)cc2)n1,-0.53
O=C(CSc1nc2ccccc2nc1N1CCCCC1)NCC1CCCO1 (stereo not drawn),3.11*
COc1ccc(NC(=S)N(CCC#N)C2CCCCC2)cc1,1.6
SMILES,Dicer inh
Cc1cc(-n2c(=S)[nH]c3sc(C)c(C)c3c2=O)n(-c2ccccc2)n1,3.17*
CC(C)Oc1ccccc1Cn1c(=O)sc2ccccc21,-0.1
Cc1nc2ccc(Br)cc2c(-c2ccccc2)c1C(=O)O,-0.82
CSC(SC)=C(C#N)C(=O)c1cccc(C(F)(F)F)c1,5.06*
COc1cc(C2Nc3ccc4ccccc4c3C3=C2CC(C)(C)CC3=O)ccc1O (stereo not drawn),-0.66
CCc1n(CC)c2ccccc2[n+]1CC(O)COc1ccc(OC)cc1 (stereo not drawn),0.26
Cc1ccc(-c2nc3ccccc3o2)cc1N,-0.44
O=C(Nc1ccc(Br)cc1)N1CCN(c2ncc(Br)cn2)CC1,0.31
CC(=O)n1c2c(c3ccccc31)OC(N)=C(C#N)C2c1ccc(Cl)cc1 (stereo not drawn),-0.43
CN(C)Cc1ccc(O)c(CN(C)C)n1,-1.74
O=C(c1ccccc1)c1nn(-c2cccc(Cl)c2)c2nc(=O)c(Cc3ccccc3)nn12,-0.08
Cc1ccc(-c2n[nH]c(=S)o2)cc1,4.84*
COC(=O)c1nn(-c2ccc(OC)cc2)c(=O)c2c(NC(C)=O)sc(C)c12,-1.65
O=C(Nc1ccc(S(=O)(=O)Nc2nccs2)cc1)c1sc2cc(Cl)ccc2c1Cl,-0.04
C=C(C)CC1C(=O)N(S(=O)(=O)c2ccc(Cl)cc2)N=C1C (stereo not drawn),-1.62
COc1cccc(C2Nc3ccccc3-c3cc(C)nn32)c1OC (stereo not drawn),-0.12
Cc1cc(Oc2ccnc3cc(Cl)ccc23)cc(C)c1Cl,-0.76
Cc1ccc(C2C3=C(Nc4c2c(=O)n(C)c(=O)n4C)c2ccccc2C3=O)cc1 (stereo not drawn),0.93
CCOc1ccc(/C(O)=C2/C(=O)C(=O)N(CCCOC)C23C(=O)N(CC)c2ccccc23)cc1 (stereo not drawn),-7.44
CCc1ccccc1CSc1nc(C)cc(C)c1C#N,0.42
C=C(C)Cc1c(C)nc(SCC(=O)c2ccc(Cl)cc2)[nH]c1=O,1.18
COc1ccc(Cl)c(NC(=O)Nc2ccccc2N2CCOCC2)c1,0.34
O=C(Nc1ccccc1Oc1ccc(Cl)cc1Cl)c1cc(Cl)sc1Cl,-0.24
Cc1ccc(S(=O)(=O)Nc2cc(S(=O)(=O)c3ccc(C)cc3)c(O)c3cccnc23)cc1,-0.59
Nc1ncnc2oc(-c3ccccc3)c(-c3ccccc3)c12,1.44
SMILES,Dicer inh
CCN(CC)c1ccc(C2Nc3ccccc3NC3=C2C(=O)CC(C)(C)C3)cc1 (stereo not drawn),0.38
Cc1ccc(-n2[nH]c(C)c(C=Nc3ccc(Cl)cc3)c2=O)cc1,0.73
C=CCC(C)(NC1CCCCC1)c1ccccc1 (stereo not drawn),-0.58
COC(=O)C(O)(c1ccc(N(C)C(=O)Nc2cccc(Cl)c2)cc1)C(F)(F)F (stereo not drawn),2.5
COc1ccc(CCN2C(=O)C(C)SC2c2cccnc2)cc1 (stereo not drawn),4.16*
COC(=O)c1cc(OC)c(OC)cc1N1C(=O)CCC1=O,0.03
CCCCSC1=C(C#N)C(=O)NC(c2ccc(O)c(OC)c2)S1 (stereo not drawn),3.11*
Clc1cccc(Nc2nc(-c3ccncc3)nc3ccccc23)c1,2.6
Cc1sc2nc(C)n(/N=C/c3ccc4c(c3)OCO4)c(=O)c2c1C,6.39*
Nc1nc2ccc(CC(=O)O)cc2s1,-2.34
O=C(Nc1cccc(NC(=O)c2c(F)cccc2F)n1)c1c(F)cccc1F,-0.22
CN(C)S(=O)(=O)N(C)Cc1ccccc1,0.51
COc1ccc(NC(=O)Nc2c(SC)nsc2SC)cc1,4.05*
Cc1ccc(N2C(=O)c3ccccc3C2C(=O)c2ccc(C)cc2O)cc1 (stereo not drawn),12*
CC1CCN(C(=O)c2cc3n(n2)C(C(F)(F)F)CC(c2ccc(Br)cc2)N3)CC1 (stereo not drawn),5.41*
CC(CC(=O)O/N=C(\N)c1ccc(C(F)(F)F)cc1)S(=O)(=O)c1ccc(Cl)cc1 (stereo not drawn),-2.03
Cc1ccc(CC2CC(=O)N(c3ccncc3)C2=O)cc1 (stereo not drawn),-0.31
CCCCCCCNC1CC(=O)N(c2ccc(Cl)cc2)C1=O (stereo not drawn),-0.55
CCOC(=O)c1oc2cc(O)c(CC)cc2c(=O)c1-c1ccc2c(c1)OCCO2,4.52*
COc1ccc2nc(NC(=O)Nc3ccc(Cl)cc3)sc2c1,2.7
O=C1c2oc3ccccc3c(=O)c2C(c2ccccc2F)N1c1nccs1 (stereo not drawn),-1.44
Cc1ccc2c(=O)c(C(=O)c3ccccc3C)coc2c1,2.05
CCC(C)OC(=O)C1=C(C)NC2=C(C(=O)CC(c3ccccc3)C2)C1c1cccc(OC)c1OC (stereo not drawn),0.77
CCOc1cc(-c2cc(=O)c3ccccc3o2)ccc1O,-0.81
Cc1cc(C)c2c(n1)sc1c(SCc3ccc(F)cc3)ncnc12,1.03
CCOc1cccc(C2c3c(oc4ccccc4c3=O)C(=O)N2c2nncs2)c1 (stereo not drawn),-0.21
Cc1ccc2nc(Nc3nc(O)cc(=O)[nH]3)nc(C)c2c1,2.74
CCCOc1cccc(C2c3c(oc4ccccc4c3=O)C(=O)N2c2nc(C)c(C)s2)c1 (stereo not drawn),0.66
CN(C)c1ccc(O)c2c1CC1CC3[C@@H](N(C)C)C(=O)C(C(N)=O)=C(O)[C@]3(O)C(=O)C1=C2O (stereo partly drawn),6.09*
Oc1ccccc1-c1ccnc2cc(-c3ccccc3)nn12,4.43*
